Results as given in PubChem BioAssay (Tox21).
Results filed as inconclusive are left out. Calls of active or inactive are those of the source. Unless noted, the call rests on the fitted dose curve; in most records, active means well fitted curve in the direction sought with a large enough effect in the repeat runs; inconclusive means weak or mixed curves; inactive means no such curve, though single readings can be large; an effect the other way counts as inactive or inconclusive.

What was measured:
[1] = qHTS assay to test for compound auto fluorescence at 535 nm (green) in HEK293 cells (AID 720680)
[2] = qHTS assay to test for compound auto fluorescence at 460 nm (blue) in HEK293 cell free culture (AID 720681)
Method in brief: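 Blue fluorescence (Ex 405/Em 460 nm, triamterene-equivalent) was read immediately after pin transfer of compound or DMSO into medium (DMEM, 10% FBS) without cells.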

[3] = qHTS assay to test for compound auto fluorescence at 535 nm (green) in HEK293 cell free culture (AID 720682)
Method in brief: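 Measurement is a direct plate read of green fluorescence (485 nm in, 535 nm out) after compound addition to serum-supplemented DMEM lacking cells, with fluorescein used to express intensities.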

[4] = qHTS assay to test for compound auto fluorescence at 590 nm (red) in HEK293 cell free culture (AID 720683)
Method in brief: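 Red-channel autofluorescence of compounds in culture medium (DMEM, 10% FBS), no cells, measured at 540/590 nm. Rose Bengal sodium is the reference fluorophore for equivalence.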

[5] = qHTS assay to test for compound auto fluorescence at 590 nm (red) in HepG2 cell free culture (AID 720684)
Method in brief: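 Steps: dispense MEM/10% FBS medium, no cells; pin compound or DMSO vehicle; read red channel, Ex/Em 540/590 nm. Output given as Rose Bengal sodium equivalents.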

[6] = qHTS assay to test for compound auto fluorescence at 460 nm (blue) in HepG2 cell free culture (AID 720685)
Method in brief: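 Compound (23 nL) or DMSO pinned into cell-free MEM with 10% FBS; blue fluorescence read at 405/460 nm excitation/emission, expressed as auto-fluorescence equivalency to triamterene.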

[7] = qHTS assay to test for compound auto fluorescence at 535 nm (green) in HepG2 cell free culture (AID 720686)
[8] = qHTS assay to test for compound auto fluorescence at 460 nm (blue) in HepG2 cells (AID 720687)
Method in brief: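 Blue-channel autofluorescence (Ex/Em 405/460 nm, triamterene-equivalent) was measured after 1 hr compound exposure at 37 C, 5% CO2. Cells were HepG2, plated overnight at 37 C in MEM plus 10% FBS.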

[9] = biological target: Glucocorticoid receptor (Homo sapiens) (UniProt P04150); assay: qHTS assay to identify small molecule agonists of the glucocorticoid receptor (GR) signaling pathway (AID 720691; active means well fitted activation curve with a large enough effect in the signal ratio in the repeat runs, not every such curve was filed as active; the % refers to the signal ratio)
Method in brief: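 GR-bla HeLa cells (beta-lactamase reporter under glucocorticoid response element) were plated 4 h at 37 C/5% CO2, given compounds in DMSO, and incubated 18 h at 37 C. LiveBLAzer B/G FRET substrate was added for 2 h at room temperature, then fluorescence intensity read.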

[10] = biological target: Glucocorticoid receptor (Homo sapiens) (UniProt P04150); assay: qHTS assay to identify small molecule antagonists of the glucocorticoid receptor (GR) signaling pathway (AID 720692; active means well fitted inhibition curve with a large enough effect in the signal ratio in the repeat runs, not every such curve was filed as active; the % refers to the signal ratio)
Method in brief: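 GR-bla HeLa cells (beta-lactamase reporter under glucocorticoid response element) were pre-plated 4 h at 37 C, treated with compounds plus 5 nM dexamethasone (final) for 18 h, then read by LiveBLAzer B/G FRET fluorescence after 2 h.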

[11] = qHTS assay to identify small molecule antagonists of the glucocorticoid receptor (GR) signaling pathway - cell viability counter screen (AID 720693); further: nearly all actives have a fitted effect of over 55% in size
[12] = qHTS assay for identifying genotoxic compounds that show differential cytotoxicity against isogenic chicken DT40 cell lines with known DNA damage response pathways - wild type cell line (AID 743012); further: nearly all actives have a fitted effect of over 60% in size
Method in brief: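 Parental DNA repair-proficient DT40 cells, 300 per well, were pre-incubated ~0.5 h at 37 C/5% CO2, pin-dosed with compounds in DMSO, then incubated 40 h. Viability was read as CellTiter-Glo luminescence after 30 min at room temperature.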

[13] = qHTS assay for identifying genotoxic compounds that show differential cytotoxicity against isogenic chicken DT40 cell lines with known DNA damage response pathways - Rad54/Ku70 mutant cell line (AID 743015); further: nearly all actives have a fitted effect of over 60% in size
[14] = qHTS assay to identify small molecule antagonists of the androgen receptor (AR) signaling pathway using the MDA cell line - cell viability counter screen (AID 743041; further: nearly all actives have a fitted effect of over 45% in size)
Method in brief: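 Cells were plated at 3,000 per well and left 5 h. Compounds in DMSO were then pinned in, followed by R1881. After 16 h at 37C, CellTiter-Fluor fluorescence gave viability.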

[15] = qHTS assay to identify small molecule antagonists of the androgen receptor (AR) signaling pathway - cell viability counter screen (AID 743033; further: nearly all actives have a fitted effect of over 45% in size)
[16] = biological target: Androgen receptor (Homo sapiens) (UniProt P10275); assay: qHTS assay to identify small molecule agonists of the androgen receptor (AR) signaling pathway (AID 743036; active means well fitted activation curve with a large enough effect in the signal ratio in the repeat runs, with a control signal flat, not every such curve was filed as active; the % refers to the signal ratio)
Method in brief: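 Beta-lactamase under UAS control, stably integrated in HEK293 GripTite cells, reports receptor activation. After 16 h compound treatment, cells received FRET substrate for 2 h at room temperature before fluorescence reading.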

[17] = biological target: Androgen receptor (Homo sapiens) (UniProt P10275); assay: qHTS assay to identify small molecule agonists of the androgen receptor (AR) signaling pathway using the MDA cell line (AID 743040; further: nearly all actives have a fitted effect of over 20% in size)
Method in brief: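 Cells plated, 5 h at 37C/0% CO2; compound or DMSO pinned; 16 h at 37C; ONE-Glo added; luminescence measured after 30 min at room temperature. Reporter line: MDA-kb2 with MMTV-luciferase responsive to AR and GR.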

[18] = biological target: Androgen receptor (Homo sapiens) (UniProt P10275); assay: qHTS assay to identify small molecule antagonists of the androgen receptor (AR) signaling pathway using the MDA cell line (AID 743042; further: nearly all actives have a fitted effect of over 55% in size)
Method in brief: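 Antagonist mode: compounds plus R1881 agonist added to MDA-kb2 AR-luc cells, incubated 16 h at 37C. Luciferase reporter luminescence quantified, with multiplexed CellTiter-Fluor readout for cell viability.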

[19] = qHTS assay for identifying genotoxic compounds that show differential cytotoxicity against isogenic chicken DT40 cell lines with known DNA damage response pathways - Rev3 mutant cell line (AID 743014); further: nearly all actives have a fitted effect of over 55% in size

Measured: Potency

Chain of Glucocorticoid receptor (Homo sapiens) (P04150 whole entry, looked up): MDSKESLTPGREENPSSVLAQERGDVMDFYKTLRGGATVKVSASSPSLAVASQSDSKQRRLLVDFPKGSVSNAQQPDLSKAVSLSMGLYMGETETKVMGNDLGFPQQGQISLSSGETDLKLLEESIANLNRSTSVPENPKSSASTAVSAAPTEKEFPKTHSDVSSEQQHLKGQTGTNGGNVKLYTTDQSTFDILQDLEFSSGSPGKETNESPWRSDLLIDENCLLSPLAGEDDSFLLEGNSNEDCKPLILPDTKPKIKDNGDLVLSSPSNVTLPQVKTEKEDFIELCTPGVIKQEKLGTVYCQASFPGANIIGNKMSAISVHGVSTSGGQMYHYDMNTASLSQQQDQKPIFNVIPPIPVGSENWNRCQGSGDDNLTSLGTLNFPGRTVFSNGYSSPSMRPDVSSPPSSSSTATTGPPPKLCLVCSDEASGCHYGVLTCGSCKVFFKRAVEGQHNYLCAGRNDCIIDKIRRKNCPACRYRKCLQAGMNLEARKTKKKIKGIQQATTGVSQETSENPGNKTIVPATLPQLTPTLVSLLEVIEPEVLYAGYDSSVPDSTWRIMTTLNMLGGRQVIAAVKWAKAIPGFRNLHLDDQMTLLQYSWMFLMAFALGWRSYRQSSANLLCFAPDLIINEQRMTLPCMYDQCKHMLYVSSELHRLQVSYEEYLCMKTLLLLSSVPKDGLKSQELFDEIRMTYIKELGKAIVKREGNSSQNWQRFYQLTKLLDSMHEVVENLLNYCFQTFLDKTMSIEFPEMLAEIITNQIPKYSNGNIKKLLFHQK
Chain of Androgen receptor (Homo sapiens) (P10275 whole entry, looked up): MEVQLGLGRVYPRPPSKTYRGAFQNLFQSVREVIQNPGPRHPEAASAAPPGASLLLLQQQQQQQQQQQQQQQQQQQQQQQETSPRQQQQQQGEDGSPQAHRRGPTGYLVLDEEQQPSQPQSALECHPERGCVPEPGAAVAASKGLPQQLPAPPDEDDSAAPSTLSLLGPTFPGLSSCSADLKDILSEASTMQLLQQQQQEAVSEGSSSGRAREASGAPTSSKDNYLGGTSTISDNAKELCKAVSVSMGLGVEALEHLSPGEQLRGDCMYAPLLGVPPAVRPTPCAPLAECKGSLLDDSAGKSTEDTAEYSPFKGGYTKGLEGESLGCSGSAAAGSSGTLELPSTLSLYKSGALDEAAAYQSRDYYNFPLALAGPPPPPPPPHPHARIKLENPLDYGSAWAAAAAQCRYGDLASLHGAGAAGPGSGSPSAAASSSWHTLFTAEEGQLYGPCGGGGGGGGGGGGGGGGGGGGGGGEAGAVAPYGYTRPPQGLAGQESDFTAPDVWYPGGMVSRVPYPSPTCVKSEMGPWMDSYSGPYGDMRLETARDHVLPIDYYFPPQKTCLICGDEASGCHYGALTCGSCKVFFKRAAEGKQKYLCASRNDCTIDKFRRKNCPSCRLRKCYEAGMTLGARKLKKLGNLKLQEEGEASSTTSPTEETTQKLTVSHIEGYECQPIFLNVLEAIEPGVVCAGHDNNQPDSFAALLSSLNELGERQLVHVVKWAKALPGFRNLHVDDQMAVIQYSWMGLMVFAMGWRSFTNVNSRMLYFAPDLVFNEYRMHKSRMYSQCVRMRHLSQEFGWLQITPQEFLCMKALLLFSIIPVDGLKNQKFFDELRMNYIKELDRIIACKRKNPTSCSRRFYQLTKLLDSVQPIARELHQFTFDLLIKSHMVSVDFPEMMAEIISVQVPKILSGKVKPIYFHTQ

CC(=O)N[C@@H](CCC(=O)O)C(=O)O
not listed: [15] | [16] | [17] | [18] | [19]
inactive: all other assays above

CC(=O)Nc1ccc(S(=O)(=O)Cl)cc1
not listed: [13] | [16] | [17] | [18] | [19]
inactive: all other assays above

CCc1ccc(C=O)cc1
not listed: [16] | [17] | [18] | [19]
inactive: all other assays above

C[C@@H](Oc1ccc(CNC(=O)c2cccnc2Oc2ccc3c(c2)OCO3)c(F)c1)C(=O)O
not listed: [13] | [16] | [17] | [18] | [19]
inactive: all other assays above

CCN1CCc2nc(N)oc2CC1
not listed: [15] | [16] | [17] | [18] | [19]
inactive: all other assays above

CCN(CC)CC(=O)Nc1c(C)cccc1C
not listed: [12] | [13] | [15] | [19]
inactive: all other assays above

COC(=O)CCCCCCCC(=O)OC
not listed: [12] | [16] | [17] | [18]
inactive: all other assays above

CCNC(=O)C1CC(C)CCC1C(C)C (stereo unspecified)
not listed: [11] | [16] | [17] | [18]
inactive: all other assays above
